Measurements as given in PMC12350791.

Chain of EFTUD2, Q15029 (Q15029 whole entry): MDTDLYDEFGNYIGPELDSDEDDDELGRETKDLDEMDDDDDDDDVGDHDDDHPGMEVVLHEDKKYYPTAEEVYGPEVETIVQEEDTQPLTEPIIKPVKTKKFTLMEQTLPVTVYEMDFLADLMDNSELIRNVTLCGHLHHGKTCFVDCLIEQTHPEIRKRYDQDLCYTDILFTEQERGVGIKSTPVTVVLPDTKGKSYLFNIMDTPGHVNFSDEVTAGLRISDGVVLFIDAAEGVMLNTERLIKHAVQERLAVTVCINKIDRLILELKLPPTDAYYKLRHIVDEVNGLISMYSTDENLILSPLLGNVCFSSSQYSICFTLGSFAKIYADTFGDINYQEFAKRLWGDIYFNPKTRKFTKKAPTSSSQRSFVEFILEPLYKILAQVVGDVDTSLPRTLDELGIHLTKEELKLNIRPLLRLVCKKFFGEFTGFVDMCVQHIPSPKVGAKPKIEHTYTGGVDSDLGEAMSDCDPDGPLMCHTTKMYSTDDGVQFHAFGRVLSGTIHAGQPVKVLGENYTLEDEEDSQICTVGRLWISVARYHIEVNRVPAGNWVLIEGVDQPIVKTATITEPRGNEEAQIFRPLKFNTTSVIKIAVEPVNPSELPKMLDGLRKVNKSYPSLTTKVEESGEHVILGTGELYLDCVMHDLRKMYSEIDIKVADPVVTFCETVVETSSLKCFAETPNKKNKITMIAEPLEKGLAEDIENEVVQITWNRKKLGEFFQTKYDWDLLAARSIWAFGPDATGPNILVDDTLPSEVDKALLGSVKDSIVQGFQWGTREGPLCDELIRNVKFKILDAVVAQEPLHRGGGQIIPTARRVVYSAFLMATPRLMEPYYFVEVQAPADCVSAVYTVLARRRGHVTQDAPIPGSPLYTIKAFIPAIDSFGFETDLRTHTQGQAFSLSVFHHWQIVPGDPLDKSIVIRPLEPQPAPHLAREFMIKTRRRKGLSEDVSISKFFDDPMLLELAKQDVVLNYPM
Chain of USP39, Q53GS9 (Q53GS9 whole entry): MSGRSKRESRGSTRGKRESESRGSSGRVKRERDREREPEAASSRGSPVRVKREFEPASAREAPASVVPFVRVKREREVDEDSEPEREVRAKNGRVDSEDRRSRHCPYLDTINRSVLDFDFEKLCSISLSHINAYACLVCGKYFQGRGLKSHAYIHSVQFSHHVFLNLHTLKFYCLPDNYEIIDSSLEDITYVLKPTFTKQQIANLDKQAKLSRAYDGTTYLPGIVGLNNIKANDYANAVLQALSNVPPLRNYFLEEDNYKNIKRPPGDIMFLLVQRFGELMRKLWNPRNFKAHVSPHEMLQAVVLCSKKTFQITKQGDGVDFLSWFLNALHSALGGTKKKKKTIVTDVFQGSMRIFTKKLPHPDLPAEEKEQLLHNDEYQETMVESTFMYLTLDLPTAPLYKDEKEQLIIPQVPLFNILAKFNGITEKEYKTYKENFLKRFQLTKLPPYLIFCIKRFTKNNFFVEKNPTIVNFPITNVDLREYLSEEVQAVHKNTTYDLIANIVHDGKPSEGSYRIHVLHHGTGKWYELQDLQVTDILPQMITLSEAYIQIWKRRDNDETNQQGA
Chain of PLRG1, O43660 (O43660 whole entry): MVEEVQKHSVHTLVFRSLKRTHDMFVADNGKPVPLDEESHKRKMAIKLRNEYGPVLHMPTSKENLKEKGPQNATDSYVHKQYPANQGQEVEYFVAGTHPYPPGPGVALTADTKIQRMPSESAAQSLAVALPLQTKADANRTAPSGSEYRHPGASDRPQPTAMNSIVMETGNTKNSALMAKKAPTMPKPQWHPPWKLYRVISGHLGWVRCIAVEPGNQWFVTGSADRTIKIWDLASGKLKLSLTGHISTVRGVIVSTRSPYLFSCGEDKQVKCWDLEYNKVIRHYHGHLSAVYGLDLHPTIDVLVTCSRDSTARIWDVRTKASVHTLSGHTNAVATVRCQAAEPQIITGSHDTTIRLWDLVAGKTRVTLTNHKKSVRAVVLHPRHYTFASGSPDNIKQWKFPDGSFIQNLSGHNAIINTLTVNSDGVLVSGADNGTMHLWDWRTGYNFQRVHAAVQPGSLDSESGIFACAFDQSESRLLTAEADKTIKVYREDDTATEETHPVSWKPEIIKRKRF

These substances were tested against PRPF8 (UniProt Q6P2Q9) (assay: cross-linking mass spectrometry). Details: DSBSO, in cells or nuclear extract, not told apart.
PLRG1, O43660 was tested, and the cross-linked residues was “K320 - K666”. For EFTUD2, Q15029, the cross-linked residues was “K405 - K218”. USP39, Q53GS9 was tested, and the cross-linked residues was “K508 - K983”.
